From PubChem BioAssay AID588432 (Broad Institute, 2011)
Active and inactive are the calls of the source.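 The calls were made as follows: active = luciferase inhibitors whose fitted dose curve gives a half-maximal potency within ten times the top tested dose; inconclusive = flat curve with 30 to 70% inhibition, or a poor fit; inactive = the rest.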

Assay: luciferase inhibitors in kinase-free ADP detection – biochemical, luminescence, cherry-pick, set 04, artefact control for Dyrk1A inhibitor project, dose response (AID 588432)
Conditions: ADP-Glo luminescence without kinase, luciferase artifact; series mostly up to 12 µM; activity change, negative = inhibition: at the top concentration

Activity change, negative = inhibition, inactive:
O=[N+]([O-])c1cc(Nc2nccc(-c3ccc4c(c3)OCO4)n2)cc(C(F)(F)F)c1 2.67%, Clc1ccccc1-c1ccc2ncnc(NCc3ccc4c(c3)OCO4)c2c1 -4.77%, Cc1ccsc1CNc1ncnc2ccc(-c3ccc4c(c3)OCO4)cc12 -3.91%, CCCNc1ncnc2ccc(-c3ccc4c(c3)OCO4)cc12 -1.35%, c1nc(NCC2CCCC2)c2cc(-c3ccc4c(c3)OCO4)ccc2n1 2.52%, c1cc(-c2ccc3c(c2)OCO3)nc(Nc2ccc3c(c2)OCO3)n1 3.29%, Clc1ccc(CNc2nccc(-c3ccc4c(c3)OCCO4)n2)cc1Cl 7.14%, Cc1cccc(CNc2ncnc3ccc(-c4cccc(Cl)c4)cc23)c1 -1.34%, Cc1csc(CNc2ncnc3ccc(-c4ccc5c(ccn5C)c4)cc23)c1 -1.83%, Fc1c(-c2ccc3ncnc(NCc4cccs4)c3c2)ccc2c1OCO2 -2.17%, c1cncc(CNc2nccc(-c3ccc4c(c3)OCO4)n2)c1 6.03%, Clc1cc(Cl)cc(CNc2cc(-c3ccc4c(c3)OCO4)ncn2)c1 1.87%, c1cncc(CNc2nccc(-c3ccc4cn[nH]c4c3)n2)c1 0.513%, Clc1ccc(CNc2ncncc2-c2ccc3c(c2)OCO3)cc1Cl -2.3%, Clc1ccc(CNc2cc(-c3ccc4c(c3)OCO4)ncn2)cc1Cl 3.25%, c1cncc(CNc2nccc(-c3ccc4[nH]ncc4c3)n2)c1 -1.45%, CN(Cc1ccco1)c1ncnc2ccc(-c3ccc4c(c3)OCO4)cc12 -4.27%, c1nc(NCC2CCCOC2)c2cc(-c3ccc4c(c3)OCO4)ccc2n1 (centres undefined) -4.69%, Cc1ccc(CNc2ncnc3ccc(-c4ccc5c(c4)OCO5)cc23)o1 0.645%, c1csc(CNc2ncnc3ccc(-c4ccoc4)cc23)c1 0.227%, CN(Cc1cccs1)c1ncnc2ccc(-c3ccc4c(c3)OCO4)cc12 -1.74%, COc1ccc(-c2nccc(NCc3ccc(C)cc3)n2)cc1 -3.12%, Clc1ccc(CNc2ccnc(-c3ccc4[nH]ncc4c3)n2)cc1Cl -2.95%, Cc1csc(CN(C)c2ncnc3ccc(-c4ccc5c(c4)OCO5)cc23)n1 0.986%, Cc1nc(CN(C)c2ncnc3ccc(-c4ccc5c(c4)OCO5)cc23)cs1 4.71%, FC(F)(F)c1cc(Br)cc(Nc2nccc(-c3ccc4c(c3)OCO4)n2)c1 0.301%, Cc1noc(CN(C)c2ncnc3ccc(-c4ccc5c(c4)OCO5)cc23)n1 -2.83%, Cc1occc1CNc1ncnc2ccc(-c3ccc4c(c3)OCO4)cc12 9.98%, FC(F)(F)c1cccc(Nc2nccc(-c3ccc4c(c3)OCO4)n2)c1 6.14%, Clc1ccc(Nc2nccc(-c3ccc4c(c3)OCO4)n2)cc1 6.82%, c1nc(NCC2CCCO2)c2cc(-c3ccc4c(c3)OCO4)ccc2n1 (centres undefined) 3.45%, Clc1cc(Cl)cc(CNc2nccc(-c3ccc4c(c3)OCO4)n2)c1 -5.52%, CCN1/C(=C/C(C)=O)Sc2ccc(OC)cc21 -1.71%

outcome, inactive:
CCOC(=O)c1ccc(-c2ccc3ncnc(NCc4ccc(C)o4)c3c2)o1
